Laboratory results published in PubChem BioAssay (NCATS).
Results filed as inconclusive are left out. Where a call stands in place of a potency, no number is given. Activity calls are given as the source filed them. Calls come from the whole dose curve; as a rule, active = well fitted inhibition curve with a large enough effect; inconclusive = small, poorly fitted or top-dose-only effect; inactive = no such curve, though single readings can be large or run the other way.

System: Zika virus NS2B-NS3 protease (unlinked complex)
Test: Primary screen GU Rhodamine qHTS for Zika virus inhibitors: Unlinked NS2B-NS3 protease assay (AID 1347159); note: nearly all actives have a fitted effect of over 60% in size
Details: Recombinant ZIKV NS2B-NS3 protease, Rhodamine110 substrate fluorescence; series mostly up to 107 µM
Text: Avindra Nath, Ph.D., National Institute of Neurological Disorders and Stroke (NINDS), Bethesda, MD
Radhakrishnan Padmanabhan, Ph.D., Georgetown University (GU), Washington D.C.
Zika Virus causes congenital defects, including microcephaly and is associated with Guillain-Barre syndrome, eningoencephalitis and myelitis in infected adult. […] Using a target-based approach, we hope to establish a screening paradigm to uncover novel, cell-active NS2B-NS3 protease (Zika Virus) specific inhibitors from NCATS' collection of small molecules using qHTS.
Four assay panel was created to identify potential Zika Virus inhibitors. Namely, (1) GU unlinked NS2B-NS3 AMC tagged protease qHTS, (2) GU unlinked NS2B-NS3 Rhodamine tagged protease qHTS, (3) NINDS linked NS2B-NS3 AMC tagged protease qHTS, (4) NINDS linked NS2B-NS3 Rhodamine tagged protease qHTS. Active compounds were re-acquired and re-screened to confirm inhibition. Inhibitors were further screened against various confirmatory and counterscreens in dose response format.
Early Translation Branch (ETB)
National Center for Advancing Translational Sciences (NCATS), Rockville, MD
National Institute of Health (NIH), Bethesda, Maryland
Padmanabhan lab provided the NS2B hydrophilic domain and NS3 protease domain in a noncovalent complex used for the unlinked assay. Control compound aprotinin is obtained from Thermo Scientific (#78432; Waltham, Massachusetts). Rhodamine110 substrate ([N-Cbz]-Nle-Lys-Arg-Arg-Rhod110-Arg-Arg-Lys-Nle-[N-Cbz]) was purchased from either Genscript or Bachem.
1536-well Protease (Rhodamine110 Substrate) Assay:
Briefly, 3 microL of enzyme (25 nM final concentration), in assay buffer (10 mM Tris-HCl pH 8.0 with 0.01% Tween 20) were dispensed into a 1,536-well solid-bottom black plate (Greiner Bio One, Monroe, NC). Twenty-three nL of compounds (final concentration range 7.28 nM to 114 microM) or control Aprotinin (final concentration range 3.47 nM to 114 microM) were transferred via Wako Pin-tool (Wako Automation, Richmond, VA). Samples were incubated (room temperature, protected from light) for 15 minutes followed by a 1 microL Rhodamine110 substrate addition (1.5 microM final concentration). Plates were then immediately read on a ViewLux High-throughput CCD imager (PerkinElmer, Waltham, MA) equipped with FITC fluorescence optics (480(20) nm excitation, 540(25) nm emission), then incubated (room temperature, protected from light) for 15 minutes (~15% conversion). The change in fluorescence intensity over the 15-minute reaction period was normalized against no-inhibitor and no-enzyme controls and the resulting percent inhibition data were fitted to a 4-parameter Hill equation. Aprotinin was used as intraplate control.
Potency is the fitted concentration of half-maximal effect.

Row | SMILES | Potency
1 | CCCNC(=O)NS(=O)(=O)c1ccc(Cl)cc1 | inactive
2 | CC(C)C(=O)Nc1ncc(-c2cc(C(F)F)nn2-c2c(Cl)cccc2Cl)s1 | inactive
3 | NC(=O)c1ccc2nc(-c3ccc(Oc4ccc(Cl)cc4)cc3)[nH]c2c1 | inactive
4 | Cc1ccccc1C(C(=O)NC1CCCCC1)N(C(=O)Cn1ccnc1C)c1cccc(F)c1 (stereo not given) | inactive
5 | Cn1c(N2CCCCS2(=O)=O)nc(C(=O)NCc2ccc(F)cc2)c(O)c1=O | inactive
6 | Cc1nc(N)sc1-c1ccnc(Nc2ccc(N3CCOCC3)cc2)n1 | inactive
7 | Cc1ccc(Nc2cc(-c3cccc(N4C(=O)c5ccccc5C4=O)c3)ncn2)cc1NS(C)(=O)=O | 50.1 µM (active)
8 | CN(C[C@@H]1COCCO1)S(=O)(=O)Nc1ccc2ccc3ncc(-c4cnn(C)c4)cc3c(=O)c2c1 | inactive
9 | CS(=O)(=O)N(Cc1ccco1)CC(O)Cn1c2ccccc2c2ccccc21 (stereo not given) | inactive
10 | CC1CCC(C(=O)N(c2cc(C#CC(C)(C)C)sc2C(=O)O)C2CCC(O)CC2)CC1 (stereo not given) | 7.94 µM (active)
11 | O=c1cc(CN2CCOCC2)occ1OCCCCCSc1ccnc2cc(C(F)(F)F)ccc12 | inactive
12 | COc1cc2ncnc(-n3nc(-c4ccccn4)nc3N)c2cc1OC | inactive
13 | CC(C)(C)c1cc(C(=O)O)c(NC(=O)Nc2ccc3[nH]ncc3c2)s1 | 17.8 µM (active)
14 | COC(=O)[C@@H]1[C@H]2C[C@H]3c4[nH]c5ccccc5c4CCN3C[C@@H]2CC[C@@H]1O | inactive
15 | CC(=O)CCCCn1c(=O)c2c(ncn2C)n(C)c1=O | inactive
16 | CC(C)C(=O)Oc1ccc(CO)cc1[C@H](CCN(C(C)C)C(C)C)c1ccccc1 | inactive
17 | CN(C)CCC(c1ccccc1)c1ccccn1 (stereo not given) | inactive
18 | COc1ccccc1N1CCN(CCCNc2cc(=O)n(C)c(=O)n2C)CC1 | inactive
19 | CN(C)Cc1ccc(-c2nc3cccc4c3n2CCNC4=O)cc1 | inactive
20 | CC(C)(C)OC(=O)N[C@H]1CCCCCC=C[C@@H]2C[C@@]2(C(=O)NS(=O)(=O)C2CC2)NC(=O)[C@@H]2C[C@@H](OC(=O)N3Cc4cccc(F)c4C3)CN2C1=O | 35.5 µM (active)

Row | SMILES | Potency
21 | C=C1C(=O)[C@@]23C(CC[C@@H]1[C@H]2O)[C@@]12CO[C@]3(O)[C@@H](O)[C@@H]1C(C)(C)CC[C@@H]2O (stereo not given in full) | inactive
22 | CO[C@H]1C=CO[C@@]2(C)Oc3c(C)c(O)c4c(O)c(c5c(c4c3C2=O)NC2(CCN(CC(C)C)CC2)N=5)=NC(=O)C(C)=CC=C[C@H](C)[C@H](O)[C@@H](C)[C@@H](O)[C@@H](C)[C@H](OC(C)=O)[C@H]1C | inactive
23 | COc1ccc2cc(-c3nc(-c4ccc(S(C)=O)cc4)[nH]c3-c3ccncc3)ccc2c1 (stereo not given) | inactive
24 | COc1cc(N2CCC(N3CCN(C)CC3)CC2)ccc1Nc1ncnc(Nc2ccccc2S(=O)(=O)C(C)C)n1 | inactive
25 | CS(=O)c1ccc(-c2nc(-c3ccc(F)cc3)c(-c3ccncc3)[nH]2)cc1 (stereo not given) | inactive
26 | CCOc1ccc(Nc2nc(-c3c(C)nc4ccccn34)cs2)cc1 | inactive
27 | CC(=O)Nc1ccc([C@H](C)C(=O)Nc2ncc(C(C)C)s2)cc1 | inactive
28 | O=C(CCN1CCN(C(=O)OCc2cc(Cl)cc(Cl)c2)CC1)c1ccc2[nH]c(=O)oc2c1 | 44.7 µM (active)
29 | CNC1CCC(N(Cc2cccc(-c3ccncc3)c2)C(=O)c2sc3c(F)ccc(F)c3c2Cl)CC1 (stereo not given) | inactive
30 | NC(=O)c1cccc(-c2cc(Nc3ccc(OC(F)(F)F)cc3)ncn2)c1 | inactive
31 | CCn1c(C(=O)N(C2CC2)C2CC2)cc2c3c(ncn3C)c(Nc3cc(C)n(C)n3)nc21 | inactive
32 | O=c1[nH]cnc2c1ncn2[C@H]1CC[C@@H](CO)O1 | inactive
33 | COc1ccc2c(Oc3ccc(NC(=O)c4c(C)n(CC(C)(C)O)n(-c5ccccc5)c4=O)cc3F)ccnc2c1 | inactive
34 | CC(C)(C)Cn1c(N)nc2ccc(-c3[nH]c(C(C)(C)C)nc3-c3ccc(F)cc3)nc21 | inactive
35 | CC(=O)N(C)C1(c2ccccc2)CCN(CCC[C@]2(c3ccc(Cl)c(Cl)c3)CCCN(C(=O)c3ccccc3)C2)CC1 | inactive
36 | CN(C)C1CCN(C(=O)c2ccc(NC(=O)Nc3nc(N4CCOCC4)nc(N4CCOCC4)n3)cc2)CC1 | inactive
37 | CC(C)[C@H](CO)Nc1nc(Nc2ccc(C(=O)O)c(Cl)c2)c2ncn(C(C)C)c2n1 | inactive
38 | Cc1c(NC(=O)c2ccc(C(C)(C)C)cc2)cccc1-c1cn(C)c(=O)c(Nc2ccc(C(=O)N3CCOCC3)cc2)n1 | inactive
39 | COc1cc2nc(-c3ccc(N4CCN(C)CC4)cc3)nc(NCCN3CCOCC3)c2cc1OC | inactive
40 | CN[C@@H](C)C(=O)N[C@H]1CN(C(=O)CC(C)C)CC[C@H]2CC[C@@H](C(=O)NC(c3ccccc3)c3ccccc3)N2C1=O | inactive
